The values below come from PubChem BioAssay AID1347044 (National Center for Advancing Translational Sciences (NCATS), 2019).

About 1,100 (79%) of roughly 1,400 compounds were called active. Roughly 20% stayed inconclusive and do not appear here. Calls come from the whole dose curve. So high a share suggests a set chosen from earlier hits. These entries were drawn from the full list.
Potency is the fitted concentration of half-maximal effect.

Atrial natriuretic peptide receptor 1 (Homo sapiens), sequence (P16066 whole entry, looked up, the tested form may be a part): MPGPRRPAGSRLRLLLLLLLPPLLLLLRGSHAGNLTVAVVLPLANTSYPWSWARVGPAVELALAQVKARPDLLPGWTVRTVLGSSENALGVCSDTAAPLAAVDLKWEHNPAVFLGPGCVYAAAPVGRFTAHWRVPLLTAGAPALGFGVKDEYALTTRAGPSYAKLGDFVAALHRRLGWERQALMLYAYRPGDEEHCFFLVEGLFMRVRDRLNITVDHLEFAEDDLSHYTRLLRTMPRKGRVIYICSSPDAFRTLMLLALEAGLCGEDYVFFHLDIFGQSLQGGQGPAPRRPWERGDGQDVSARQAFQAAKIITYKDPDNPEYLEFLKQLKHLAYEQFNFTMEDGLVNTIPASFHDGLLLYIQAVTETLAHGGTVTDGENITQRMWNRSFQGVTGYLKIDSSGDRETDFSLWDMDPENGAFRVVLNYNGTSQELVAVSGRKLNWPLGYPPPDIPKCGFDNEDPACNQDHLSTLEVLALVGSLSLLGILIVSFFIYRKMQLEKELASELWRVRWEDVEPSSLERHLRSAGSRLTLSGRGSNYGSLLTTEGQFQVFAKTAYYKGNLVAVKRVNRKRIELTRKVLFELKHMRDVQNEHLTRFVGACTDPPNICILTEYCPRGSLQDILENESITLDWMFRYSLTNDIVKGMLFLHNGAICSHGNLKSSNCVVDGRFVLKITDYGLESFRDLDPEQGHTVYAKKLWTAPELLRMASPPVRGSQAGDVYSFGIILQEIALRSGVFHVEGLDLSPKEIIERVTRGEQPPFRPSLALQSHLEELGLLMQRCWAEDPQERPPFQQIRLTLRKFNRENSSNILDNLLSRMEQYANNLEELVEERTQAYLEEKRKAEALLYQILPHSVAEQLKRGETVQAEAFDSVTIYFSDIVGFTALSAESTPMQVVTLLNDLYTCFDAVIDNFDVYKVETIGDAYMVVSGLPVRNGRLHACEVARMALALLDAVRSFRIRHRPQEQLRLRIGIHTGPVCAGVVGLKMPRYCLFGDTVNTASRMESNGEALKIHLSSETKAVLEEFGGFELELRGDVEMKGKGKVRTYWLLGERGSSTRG

The experiment concerns the target Atrial natriuretic peptide receptor 1 (Homo sapiens) (UniProt P16066). Nature of the experiment: Natriuretic polypeptide receptor (hNpr1) antagonism - Confirmation. Note: nearly all actives have a fitted effect of over 70% in size. The following applies: HEK293 hNpr1 cGMP GloSensor luminescence, ANP-stimulated; series mostly up to 57.6 µM. On the procedure:
In order to identify small molecular compounds that inhibit the hNpr1 receptor we developed a high-throughput assay to measure inhibition of the guanylate cyclase activity of the receptor. cGMP production was measured using a circular permutated Firefly luciferase (FLuc) enzyme functionally linked to the cGMP binding domain of human phosphodiesterase 5 (GloSensor technology pGS-40F, (Fan, F. et al. 2008). The cGMP-sensor was expressed in human embryonic kidney 293 (HEK-293) cells and FLuc activity was measured after stimulation with hNrp agonist peptide. hNrp agonists activates the receptor's associated guanylyl cyclase (GC) domain producing cGMP which then binds to the GloSensor resulting in FLuc activation, the enzymatic activity of which can be measured as bioluminescence with addition of luciferin substrate. A cytotoxicity counter-screen using the HEK-hNpr1-cGMP-sensor cells was also performed on the follow-up compounds. F. Fan, B. F. Binkowski, B. L. Butler, P. F. Stecha, M. K. Lewis, K. V. Wood, Novel genetically encoded biosensors using firefly luciferase. ACS Chem Biol 3, 346-351 (2008).
PROTOCOL TABLES (as described by Inglese J, Shamu CE and Guy RK. 2007) SEQUENCE No. (e.g., 1, 2, 3, etc.); PARAMETER (e.g., Cells, Incubation, Reagent, etc.); VALUE and DESCRIPTION. GLOSENSOR PROTOCOL 1. Cells. Seed 1500 HEK293 cGMP-sensor cells expressing hNpr1 per well in 4uL into Greiner 1536-well white/solid bottom high base, tissue culture-treated plates. 2. Incubation. Incubate plated cells at 37C in 5% CO2, 95% RH overnight. 3. Reagent. Add 1uL per well GloSensor reagent from Promega (2% final concentration) or CO2 independent media vehicle control to respective columns of Greiner 1536-well plates. 4. Incubation. Incubate plated cells at room temperature for 2 h, protect from light. 5. Compounds. Library compounds and A-71915 control added at 23 nL per well, transferred by Pin Tool. 6. Incubation. Incubate plated cells for 30 min. at room temperature, protect from light. 7. Detector. GloSensor baseline pre-read luminescence measured using CCD-based camera (Viewlux). 8. Compound. Add 1uL of hNppA peptide to 0.1 nM final concentration to stimulate hNpr1 or CO2 independent media as vehicle control. 9. Incubation. Incubate treated cells at room temperature for 20 min., protect from light. 10. Detector. GloSensor post-hNppA luminescence measured using CCD-based camera (Viewlux). NOTES (numbers refer to Sequence numbers above) 1. HEK293 cells expressing hNpr1 and GIP/pGS-40F grown to 85-95% confluence (48-72 h) in T175 culture flasks (CO2 independent media supplemented with 10% FBS, 1% Pen/Strep antibiotics and 1 ug/mL puromycin). Trypsinize and harvest cells from T175 culture flasks and filter through 40 um cell strainer. Cells counted with Invitrogen Countess (30,000,000 - 50,000,000 cells/flask). Cells diluted to a final concentration of 375 cells/uL in CO2 independent media and a Millipore multidrop used to dispense 1500 cells per well (4uL/well) into 13 1536-well Greiner White/Solid bottom, high base tissue-culture treated (TC) plates and one Aurora 1536-well Black/Clear bottom, low base, TC plate (for visual inspection of cell health throughout the duration of the assay). 2. Cells incubated overnight at ambient temperature, 24 h. at 37C in 95% RH incubator protected from light, covered with metal lid with gas-exchange holes. 3. Prepare GloSensor Reagent (Promega): Reconstitute GloSensor luciferase substrate by adding 8.2mL Hepes buffer to 250mg substrate, mix well, protect from light and stored at -80C. Prepare a fresh 12% GloSensor solution in CO2 independent supplemented plating media (see above). Mix well and store at ambient temperature, protected from light. 1uL 12% GloSensor Luciferase Reagent added (2% final concentration) to respective columns of 13 x 1536-well Greiner plate with BioRaptr, 1uL CO2 independent plating media added to respective columns as vehicle control with BioRaptr. 4. […]
For `CN1CCN(C(=O)C(C)(C)Oc2nn(Cc3cccc(Cl)c3)c3ccccc23)CC1`, the Potency is 28 µM (active).
With `O=C(c1ccccc1)N1CCC(C(=O)N2CCC(Cc3nc(-c4ccc(F)cc4)no3)CC2)CC1` the figure was 17.2 µM (active); with `Cc1cc(CNC(=O)c2ccc(-c3ccccc3Cl)o2)n(C)n1`, 24.3 µM (active); with `Cc1noc(C)c1-c1cnc2[nH]cc(CC(=O)N3CCOCC3)c2c1`, 31.4 µM (active).
With `N#Cc1cccc(CN2CCC(C3=NC(O)c4cc(F)ccc4N3)CC2)c1` (stereo not drawn) the figure was 15.3 µM (active).
With `COc1cccc(NC(=O)Cn2c(N(C)Cc3ccccc3)nc(C)cc2=O)c1` the figure was 10.9 µM (active); with `COc1cccc(C2C(C(=O)Nc3ccccc3)=C(C)N=C3SC=C(CC(=O)NCC(C)C)N32)c1` (stereo not drawn), “inactive”; with `O=C1c2cnc(-c3ccc(Cl)cc3)nc2OCCN1Cc1ccccc1`, 35.3 µM (active).
Regarding `COc1ccc(C2Cn3nnc(C(=O)N4CCN(C(=O)c5ccc(C)cc5C)CC4)c3CO2)cc1` (stereo not drawn), the Potency was 24.3 µM (active).
With `Cc1ccc2c(c1)nc1n2[C@@H](CNS(=O)(=O)c2ccccc2)COC1` the figure was 35.3 µM (active); with `O=C(c1ccc(F)cc1F)N1CCN(c2cc(-c3ccc(Cl)cc3)[nH]n2)CC1`, 17.2 µM (active); with `CC(C)(C)c1csc(NC(=O)c2ccc3c(c2)OCCN(C2CCC2)C3)n1`, 35.3 µM (active).
With `COc1ccccc1Nc1cnc2ccc(N(C)Cc3cccnc3)nn12` the figure was 31.4 µM (active); with `CC(C)c1noc(-c2cn(C3CCN(C(=O)c4ccc(N(C)C)cc4)C3)nn2)n1` (stereo not drawn), 15.3 µM (active); with `Cc1noc(C)c1-c1cc(-c2ccccc2Oc2ccccc2)cn2cncc12`, 19.8 µM (active).
With `Cc1ccc(C(=O)N2CCN(c3cc(-c4ccc(Cl)cc4)[nH]n3)CC2)c(C)c1` the figure was 6.11 µM (active); with `COc1ccc(CCNC(=O)c2noc(-c3ccc(C)cc3)n2)cc1OC`, 24.3 µM (active); with `COc1cccc(CNC(=O)Cn2c(N(C)Cc3ccccc3)nc(C)cc2=O)c1OC`, 24.3 µM (active).
For the compound `COc1ccc(CC(=O)N2CCC(Cc3nc(-c4ccccc4)no3)CC2)cc1OC`, the Potency was 12.2 µM (active).
Regarding `O=C(Cc1c[nH]c2ncc(-c3ccccc3F)cc12)N1CCOCC1`, the Potency was 31.4 µM (active).
Regarding `O=C(c1ccccc1)N1CCNc2cnc(Nc3cccc(C(F)(F)F)c3)nc2C1`, the Potency is 31.4 µM (active).
Then `CC1=NS(=O)(=O)N(C)C=C1C(=O)OCc1nc(-c2ccc(C)cc2)no1`, with 10.9 µM (active); and `Cc1cccc(C(=O)N2CCC(Oc3ccc(-c4noc(C(C)C)n4)cc3)C2)c1` (stereo not drawn), with 27.3 µM (active).
With `Cc1ccc(OCc2nc(C3CCN(C(=O)CCc4nc5ccc(Cl)cc5[nH]4)CC3)no2)cc1` the figure was 24.3 µM (active).
Then `O=C(c1ccc2cc[nH]c2c1)N1CCC2(CC1)N=C(c1ccc(Cl)cc1)NO2`, with 19.3 µM (active); and `O=C(NCc1nnc2cc(-c3nc(C4CC4)no3)ccn12)c1ccc(F)cc1Cl`, with 17.2 µM (active); and `COc1ccc(-c2noc(CC3CCN(C(=O)Cc4ccc(OC)c(OC)c4)CC3)n2)cc1`, with 3.43 µM (active).
As for `COc1ccc(-c2noc(CC3CCN(C(=O)CC4CCCCC4)CC3)n2)cc1`, the Potency is 10.9 µM (active).
With `COc1ccc(CN2C(=O)CO[C@H]3CN(Cc4ccc5c(c4)OCO5)C[C@H]32)cc1`, the Potency is 31.4 µM (active).
With `O=C(c1ccccn1)N1CC(Oc2ccc(-c3noc(C4CC4)n3)cc2)C1` the figure was 17.2 µM (active); with `CN(Cc1csc(-c2ccccc2)n1)c1cc(C2CC(O)C2)nc(N)n1` (stereo not drawn), 2.43 µM (active); with `O=C(c1cc(F)ccc1Cl)N1CCN(c2cc(-c3ccc(F)cc3)[nH]n2)CC1`, 27.3 µM (active).
Then `O=C1NCN(Cc2ccc(Cl)cc2)C12CCN(Cc1ccccc1)CC2`, with 15.3 µM (active); and `CCN(CCCNC(=O)c1nnn2cc(-c3ccccc3)[nH]c(=O)c12)c1ccccc1`, with “inactive”; and `CC(C)c1cc(C(=O)N2CCC(n3cc(-c4ccccn4)nn3)CC2)n(C)n1`, with 13.7 µM (active).
Turning to `O=c1[nH]c(C2CCCN(Cc3ccccn3)C2)nn1-c1ccc(Cl)cc1` (stereo not drawn), the Potency was 6.85 µM (active).
Then `COc1ccc(-c2noc(CC3CCN(C(=O)Cc4ccccc4)CC3)n2)cc1`, with 24.3 µM (active); and `Cc1cccc(CN2CCc3nc(C(=O)Nc4ccc(Cl)cc4)oc3CC2)c1`, with 9.94 µM (active); and `COc1cccc(-c2noc(CC3CCN(C(=O)c4ccc(F)cc4)CC3)n2)c1`, with 6.11 µM (active).
With `O=C(c1ccc(Cl)cc1)N1CCCC(n2cc(-c3nc(-c4ccccc4)no3)nn2)C1` (stereo not drawn) the figure was 19.3 µM (active).
With `Cc1nn2c(c1-c1ccccc1-c1ccccc1)N(CC1CC1)CCC2` the figure was 2.8 µM (active); with `O=[S+]1([O-])NCC2(CCCN(Cc3ccc(C(F)(F)F)cc3)C2)Oc2ncccc21` (stereo not drawn), 24.3 µM (active); with `COc1ccc(-c2noc(CC3CCN(C(=O)Cc4ccc(C)cc4)CC3)n2)cc1`, 27.3 µM (active).
On to `Cc1cc(N2CCCC(Cn3cc(Cc4ccccc4)nn3)C2)nc(N)n1` (stereo not drawn), for which the Potency is 6.11 µM (active).
With `OC1(Cc2cc(-c3ccccc3)no2)CCN(c2ncncn2)CC1` the figure was 7.69 µM (active); with `COC(=O)c1cccc(NC(=O)CCNc2c(C)nc3cnccn23)c1`, 21.7 µM (active); with `COc1ccc(C2Cn3nnc(C(=O)N4CCN(C(=O)c5cccc(Cl)c5)CC4)c3CO2)cc1` (stereo not drawn), 13.7 µM (active).
As to `COc1ccc(OCC2(C)COc3ccc(C(=O)Nc4cccnc4)cc3N2)cc1` (stereo not drawn), the Potency was 35.3 µM (active).
Take `Cc1ccc2nc(C3CCCN(Cc4ccc(C#N)cc4)C3)[nH]c(=O)c2c1` (stereo not drawn): the Potency is 24.3 µM (active).
Consider `C1CCC(COCCc2noc(C3CNC3)n2)C1`, for which the Potency is 21.7 µM (active).
`CCc1ccc(C(=O)N2CCN(c3cc(-c4ccc(F)cc4)[nH]n3)CC2)cc1`: the Potency was 24.3 µM (active).
With `COc1ccc(S(=O)(=O)N2CCc3c(C(=O)NCCc4ccccn4)cccc32)cc1` the figure was 24.3 µM (active).
With `O=C(NCC1CC1)c1nc2c(o1)CCN(Cc1cccc(F)c1F)CC2` the figure was 28 µM (active).
Then `O=C(c1ccc(F)cc1Cl)N1CCC(n2cc(-c3nc(-c4ccccc4)no3)nn2)C1` (stereo not drawn), with 4.32 µM (active).
For the compound `CC(C)c1nncn1C1CCN(S(=O)(=O)c2cccc(Br)c2)CC1`, the Potency is 19.3 µM (active).
For the compound `Cc1c[nH]c(CN2CCCC(CCc3ccc(F)cc3F)C2)c(C)c1=O` (stereo not drawn), the Potency is 3.43 µM (active).
With `Cc1nc(-c2ccncc2)ncc1C(C)Nc1ncnc(C)c1C` (stereo not drawn) the figure was 21.7 µM (active); with `CC1(C(=O)NCc2ccc3c(c2)OCO3)CCc2cnc(NCc3ccccc3)nc21` (stereo not drawn), 35.3 µM (active).
